Common to all, as to parameters: species or system human, MV4-11 + K-562 + COLO205 + SK-N-BE2 + OVCAR-8
One experiment has as its system EPHB6. As to conditions: read-out: apparent Kd, n = 1.
The test system of a further experiment is FLT4. As to conditions: read-out: apparent Kd; compound concentrations: 100 nM and 1000 nM (sheet 'Samples'), CATDS: 0.213105830255753; n = 1.
The test system of another experiment is GAK. As to conditions: read-out: apparent Kd, n = 1.
The next experiment deals with MAP2K5. The following applies: read-out: apparent Kd, compound concentrations: 100 nM and 1000 nM (sheet 'Samples'), n = 1.
For the next experiment, the system named is PDGFRB. The following applies: read-out: apparent Kd; compound concentrations: 100 nM and 1000 nM (sheet 'Samples'), CATDS: 0.165477129932846; n = 1.
The next experiment has as its system NQO2. As to conditions: read-out: apparent Kd; compound concentrations:100 nM and 1000 nM (sheet 'Samples'); n = 1.
Another experiment has as its system EIF2AK1. As to conditions: read-out: apparent Kd; compound concentrations:100 nM and 1000 nM (sheet 'Samples'); n = 1.
A further experiment concerns MAPK11. As to conditions: read-out: apparent Kd; compound concentrations:100 nM and 1000 nM (sheet 'Samples'); n = 1.
Another experiment relates to MAPK14. The following applies: read-out: apparent Kd; compound concentrations:100 nM and 1000 nM (sheet 'Samples'); n = 1.
The subject of a further experiment is MAPK8. As to conditions: read-out: apparent Kd; compound concentrations:100 nM and 1000 nM (sheet 'Samples'); n = 1.
In another experiment the test system is MAPK9. As to conditions: read-out: apparent Kd; compound concentrations:100 nM and 1000 nM (sheet 'Samples'); n = 1.
A further experiment has as its system MAPKAPK2. The following applies: read-out: apparent Kd; compound concentrations:100 nM and 1000 nM (sheet 'Samples'); n = 1.
For the next experiment, the system named is PIP4K2C. The following applies: read-out: apparent Kd; compound concentrations:100 nM and 1000 nM (sheet 'Samples'); n = 1.
The next experiment relates to RIPK2. The following applies: read-out: apparent Kd, n = 1.
The next experiment relates to SIK2. As to conditions: read-out: apparent Kd; compound concentrations:100 nM and 1000 nM (sheet 'Samples'); n = 1.
In another experiment the test system is SIK3. As to conditions: read-out: apparent Kd; compound concentrations:100 nM and 1000 nM (sheet 'Samples'); n = 1.
The test system of a further experiment is TAOK2. As to conditions: read-out: apparent Kd; compound concentrations:100 nM and 1000 nM (sheet 'Samples'); n = 1.
In the next experiment the test system is EPHA5. The following applies: read-out: apparent Kd; compound concentrations: 100 nM and 1000 nM (sheet 'Samples'), CATDS: 0.352465913660859; n = 1.
The subject of a further experiment is PIK3CD. As to conditions: read-out: apparent Kd; compound concentrations: 100 nM and 1000 nM (sheet 'Samples'), CATDS: 0.85995893919281496; n = 1.
Another experiment relates to EGFR. The following applies: read-out: apparent Kd, compound concentrations: 100 nM and 1000 nM (sheet 'Samples'), n = 1.
The next experiment has as its system JAK2. As to conditions: read-out: apparent Kd; compound concentrations:100 nM and 1000 nM (sheet 'Samples'); n = 1.
A further experiment relates to PRKACG. The following applies: read-out: apparent Kd; compound concentrations:100 nM and 1000 nM (sheet 'Samples'); n = 1.
The subject of the next experiment is ERBB3. As to conditions: read-out: apparent Kd, n = 1.
For another experiment, the system named is FYN. As to conditions: read-out: apparent Kd, compound concentrations: 100 nM and 1000 nM (sheet 'Samples'), n = 1.
In another experiment the test system is HCK. The following applies: read-out: apparent Kd; compound concentrations: 100 nM and 1000 nM (sheet 'Samples'), CATDS: 0.242489240886436; n = 1.
Another experiment concerns LCK. The following applies: read-out: apparent Kd; compound concentrations: 100 nM and 1000 nM (sheet 'Samples'), CATDS: 0.10096254508192699; n = 1.
The next experiment deals with LYN. As to conditions: read-out: apparent Kd; compound concentrations: 100 nM and 1000 nM (sheet 'Samples'), CATDS: 8.32238060167768E-2; n = 1.
Another experiment deals with RIPK3. The following applies: read-out: apparent Kd, compound concentrations: 100 nM and 1000 nM (sheet 'Samples'), n = 1.
A further experiment concerns SRC. The following applies: read-out: apparent Kd; compound concentrations: 100 nM and 1000 nM (sheet 'Samples'), CATDS: 0.138583252116979; n = 1.
The next experiment has as its system YES1. The following applies: read-out: apparent Kd; compound concentrations: 100 nM and 1000 nM (sheet 'Samples'), CATDS: 0.11029012837176901; n = 1.
For a further experiment, the system named is T1, T10.
T1 construct: gene NAT10
As to conditions: read-out: apparent Kd; compound concentrations:100 nM and 1000 nM (sheet 'Samples'); n = 1.

The test system of another experiment is PGK1. The following applies: read-out: apparent Kd; compound concentrations:100 nM and 1000 nM (sheet 'Samples'); n = 1.
For the next experiment, the system named is NQO1. As to conditions: read-out: apparent Kd; compound concentrations: 100 nM and 1000 nM (sheet 'Samples'), CATDS: 0.34789699583550798; n = 1.
The subject of another experiment is EPHA1. The following applies: read-out: apparent Kd; compound concentrations: 100 nM and 1000 nM (sheet 'Samples'), CATDS: 0.14534883893422801; n = 1.
The test system of the next experiment is EPHB3. The following applies: read-out: apparent Kd; compound concentrations: 100 nM and 1000 nM (sheet 'Samples'), CATDS: 9.8269686784854801E-2; n = 1.
The next experiment relates to RET. The following applies: read-out: apparent Kd; compound concentrations: 100 nM and 1000 nM (sheet 'Samples'), CATDS: 0.126385665807943; n = 1.
In another experiment the test system is TGFBR2. As to conditions: read-out: apparent Kd; compound concentrations: 100 nM and 1000 nM (sheet 'Samples'), CATDS: 0.121800483782391; n = 1.
[1] abbreviates: compound concentrations:100 nM and 1000 nM (sheet 'Samples').

SMILES strings stand for the structures. Read-outs that look alike come from different tables or passages of the source.

Consider `COc1ccc(N2Cc3cnc(Nc4ccccc4)nc3N([C@@H]3CC[C@@H](O)C3)C2=O)cc1` [RO4383596-000], for which the potency estimated from few doses in the experiment on EPHB6 (compound concentrations: 100 nM and 1000 nM (sheet 'Samples'), CATDS: 0.20218817743622799) was 1300 nM; in the experiment on FLT4, 1170 nM; with GAK (compound concentrations: 100 nM and 1000 nM (sheet 'Samples'), CATDS: 0.27304535513380701), 756 nM; with MAP2K5 (CATDS: 0.176800836122779), 1750 nM; with PDGFRB, 2060 nM.

As to `Cc1cc(-c2ccccn2)cc(C)c1/C=C/c1cncc(-c2nn[nH]n2)c1.Cl` [GW459057A], the potency estimated from few doses with EPHB6 (setting [1]) was 162 nM; in the experiment with NQO2 it was 1420 nM.

Turning to `Cn1c(=O)c(-c2ccccc2Cl)cc2cnc(NC3CCOCC3)nc21` [RO3303470-000], the potency estimated from few doses in the experiment on EIF2AK1 is 1090 nM; in the experiment on GAK (setting [1]), 695 nM; with MAPK11, 20.2 nM; in the experiment with MAPK14, 24 nM; with MAPK8 it was 318 nM; with MAPK9 it was 202 nM. The potency estimated from few doses in the experiment on MAPKAPK2 is 12.5 nM; with PIP4K2C it was 1140 nM; in the experiment with RIPK2 (setting [1]) it was 503 nM; in the experiment on SIK2 it was 1330 nM; in the experiment on SIK3, 604 nM; in the experiment with TAOK2, 1880 nM.

For the compound `Cn1cc(C2=C(c3c[nH]c4ccccc34)C(=O)NC2=O)c2ccccc21` [RO0317884-000], the potency estimated from few doses in the experiment on EPHA5 was 1650 nM; with PIK3CD, 146 nM.

Consider `O=C(O)C(F)(F)F.O=S1CCN(Cc2ccc(-c3ccc4ncnc(Nc5ccc(OCc6cccc(F)c6)c(Cl)c5)c4c3)o2)CC1` [GW576609A], for which the values for the potency estimated from few doses with EGFR (CATDS: 0.496271215913483), in the experiment with JAK2 and with PRKACG were 306 nM, 1050 nM and 781 nM, respectively.

Consider `O=C(NCCCN1CCOCC1)c1cccc(Nc2nccc(Nc3ccc(Oc4ccccc4)cc3)n2)c1` [GW663929X], for which the potency estimated from few doses in the experiment with ERBB3 (compound concentrations: 100 nM and 1000 nM (sheet 'Samples'), CATDS: 6.7979180467830594E-2) was 1550 nM; in the experiment with FYN (CATDS: 0.114580255038188) it was 343 nM; in the experiment on HCK, 96.7 nM; in the experiment on LCK, 455 nM; in the experiment on LYN, 756 nM; in the experiment with MAP2K5 (CATDS: 7.7428617985082396E-2), 947 nM. Further, the potency estimated from few doses in the experiment with RIPK2 (compound concentrations: 100 nM and 1000 nM (sheet 'Samples'), CATDS: 0.16454989385531299) was 175 nM; with RIPK3 (CATDS: 6.5605703607897303E-2), 1820 nM; in the experiment on SRC, 236 nM; with YES1 it was 373 nM.

As to `C[C@@H]1CC[C@@H](C(=O)Nc2ccccc2)CN1c1cc(-c2ccc3c(N)n[nH]c3c2)nc(N)n1` [GSK2286062A], the potency estimated from few doses with ERBB3 (setting [1]) was 1760 nM; in the experiment on T10, 1120 nM.

As for `CS(=O)(=O)CCNCc1nc(-c2ccc3ncnc(Nc4ccc(OCc5cccc(F)c5)c(Cl)c4)c3c2)cs1.Cl` [GW583340C], the values for the potency estimated from few doses in the experiment on EGFR (CATDS: 0.528390210256103) and in the experiment on PGK1 were 96.3 nM and 119 nM, respectively.

Take `CC(=O)NCc1cccc(C#Cc2cncnc2Nc2ccc(OCc3cccc(F)c3)c(Cl)c2)c1` [GW807930X]: the potency estimated from few doses is 149 nM in the experiment on EGFR (CATDS: 0.88842612806031096) and 2230 nM in the experiment on NQO1.

As for `CC(C)(C)c1ccc2nccc(Nc3cccc(O)c3)c2c1` [GW856795X], the potency estimated from few doses with EPHA1 was 443 nM; in the experiment on EPHB3, 1450 nM; in the experiment on FYN (CATDS: 0.110039828887459), 960 nM; with RET it was 634 nM; with RIPK2 (compound concentrations: 100 nM and 1000 nM (sheet 'Samples'), CATDS: 0.476664898558677), 52 nM; in the experiment with RIPK3 (CATDS: 0.215705247056383), 192 nM. In addition, the potency estimated from few doses in the experiment with TGFBR2 was 703 nM.
